We go through 40 compounds from PubChem BioAssay.

Results with a measured potency or affinity are listed apart. The source made the active and inactive calls.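 How the source made its calls: active means signal drop whose fitted half-maximal concentration is at most twice the top valid dose, in every test run; inconclusive means mixed calls across runs, poor fit, or flat 30 to 70% inhibition; inactive means wrong direction, flat within 30%, or potency beyond limit.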

This assay can be described thus: RMG-1 ovarian cancer cell viability loss – cherry-pick, dose response (AID 687029).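 Further: cells exposed to compound for 96 hours.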 The conditions noted are these: RMG-1 viability, CellTiterGlo ATP luminescence, 96 h; series mostly up to 35 µM. A general note: Cellular ATP, detected with luciferase, serves as a proxy for viable cell number.
`COc1cccc(-c2cnc3c(NC=O)cc(-c4ccc(OC)cc4OC)cn23)c1`: the call was inactive.
The value for `CCC(=O)N1CCN(c2ccc(NC(=O)c3ccc([N+](=O)[O-])o3)cc2)CC1` was “inactive”; that for `COc1ccc([N+](=O)[O-])c(S(=O)(=O)c2ccccc2)n1` was “inactive”.
As to `CCOC(=O)/C=C/C(=O)Nc1cc(S(=O)(=O)Nc2ccc(OC)cc2)ccc1N1CCOCC1`, the result was inactive.
Next, `CCCCCCCn1c2c(c(=N)c3c1CCC3)CCCC2`: “inactive”; `C[n+]1c2n(c3ccccc31)N=C(c1cc(C(C)(C)C)c(O)c(C(C)(C)C)c1)CS2`: “inactive”.
As for `CNC(=O)c1cc(Oc2ccc(NC(=O)Nc3ccc(Cl)c(C(F)(F)F)c3)cc2)ccn1`, the outcome was inactive.
Next, `Cc1ccc(S(=O)(=O)NCc2ccc(C(=O)N3CCN(c4ccc([N+](=O)[O-])cc4)CC3)cc2)cc1`: “inactive”.
On to `CN=c1scc(-c2cccs2)n1/N=C/c1ccccc1O`, for which the outcome was inactive.
The value for `Oc1ccc(C[C@H]2CNC(=S)N2CC2CCCN2C[C@H](Cc2ccc(O)cc2)N2C[C@H](Cc3ccc(O)cc3)N(CC3CCCCC3)C2=S)cc1` (stereo not given in full) was “inactive”.
Next, `CCn1c2ccccc2c2cc(NC(=O)c3cc(OC)cc(OC)c3)ccc21`: “inactive”.
Next, `CCCCCCN(C(=O)CCCN1C(=O)NC(c2ccc(-c3ccccc3)cc2)C(C(=O)OCc2ccccc2)=C1C)C(C)C(=O)NCCCC` (stereo not given): “inactive”; `Cc1cc(C)c(C(=O)/C=C/c2cccc3ccccc23)c(=O)[nH]1`: “inactive”; `CCCCCc1cc(=O)oc2c(C(CCN3CCCCC3)c3ccc4c(c3)OCO4)c(OC)cc(OC)c12` (stereo not given): “inactive”.
As for `Cn1nnnc1Sc1ncnc2scc(-c3ccc[nH]3)c12`, the compound was called inactive.
In the case of `COc1cccc(-c2nc(CS(=O)(=O)CC(=O)NCCCN3CC(C)CC(C)C3)c(C)o2)c1` (stereo not given), the result was inactive.
The value for `COCCN(CC(=O)NC1CCCCC1)C(=O)/C=C/C(=O)c1ccc(OC)cc1O` was “inactive”.
The value for `CCCCCc1c(-c2ccccc2OC)ncn1CCc1ccccc1OC` was “inactive”; that for `CC(=O)Nc1ccc(NC(=O)c2nc(S(=O)(=O)Cc3ccccc3)ncc2Cl)cc1` was “inactive”.
The value for `Cc1ccc(NC(=O)/C=C/c2ccc([N+](=O)[O-])s2)c(C)c1` was “inactive”.
Regarding `CCCCn1c(N)c(N(CCC(C)C)C(=O)COC(=O)c2ccc([N+](=O)[O-])s2)c(=O)[nH]c1=O`, the outcome was inactive.
On to `CC1=CC(=O)C(C(C)C)=C/C1=N/OS(=O)(=O)c1ccccc1`, for which the outcome was inactive.
As to `CCCCn1c(=O)[nH]c(=O)c2c1nc(Cn1ncc(Cl)c(Cl)c1=O)n2CCC`, the result was inactive.
The value for `CCN(CC)c1ccc2c(cc1=O)[C@@H](NC)CCc1cc(OC)c(OC)c(OC)c1-2` was “inactive”; that for `COc1cccc2c1C(=O)c1c(O)c3c(c(O)c1C2=O)CC(O)(C(C)=NNC(=O)c1ccc(Cl)c(Cl)c1)CC3OC1CC(N)C(O)C(C)O1` (stereo not given) was “inactive”; that for `Cc1ccc(CCc2nnc(SCC(=O)Nc3cccc(Cl)c3)n2-c2ccccc2)o1` was “inactive”.
Next, `CN(N=Nc1nc[nH]c1C(N)=O)C1CCCCC1`: “inactive”.
With `Cc1cc(C)n(-c2nc(NCCN(C)C)c3c4c(sc3n2)CCCC4)n1`, the compound was called inactive.
Regarding `CSc1nc(-c2ccccc2)nc(C(Cl)Cl)n1`, the compound was classed as inactive.
Take `O=C(Cn1ncc(Cl)c(Cl)c1=O)Nc1ccc2c(c1)OCO2`: the compound was called inactive.
Next, `CC(C)C(=O)N1CCN(c2ccc(NC(=O)c3ccc([N+](=O)[O-])o3)cc2Cl)CC1`: “inactive”; `C=C1C(=O)[C@@]23[C@H](O)C[C@@H]4C(C)(C)CC[C@H](O)[C@]4(C)[C@@H]2C[C@H](O)[C@@H]1[C@H]3O`: “inactive”; `O=C(Cn1ncc(Cl)c(Cl)c1=O)NC(=O)NC1CCCCC1`: “inactive”.
The value for `C=C1C(=O)O[C@@H]2[C@H]1[C@@H](OC(=O)/C(C)=C/C)C/C(C)=C\C(=O)/C=C(\C)[C@@H]2O` was “inactive”; that for `N#Cc1nc(NCC(F)F)nc(Nc2cc(F)cc(F)c2)n1` was “inactive”; that for `CCOc1ccc(C(=O)C(CN2CCOCC2)c2ccccc2)cc1` (stereo not given) was “inactive”.
As to `Cc1ccc2nc(NNC(=O)c3ccc(S(=O)(=O)N4CCc5ccccc5C4)cc3)sc2c1`, the compound was classed as inactive.
The value for `Cn1nnnc1Sc1ncnc2scc(-c3ccccc3Cl)c12` was “inactive”; that for `O=C(COC(=O)c1ccco1)Nc1cccc(S(=O)(=O)N2CCOCC2)c1` was “inactive”.
The value for `CCN(CC)S(=O)(=O)c1cc(OC)ccc1N=Nc1ccc(O)c2ncccc12` was “inactive”.
